These binders were tested against AgAbp1 (assay: SPOT peptide array binding signal intensity (averaged, normalized) (arbitrary units (background-subtracted, floor 0; scale differs between SH3 domains)); higher = stronger binding of the SH3 domain to the peptide).
Procedure, shortened: (§1)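 GST-fused SH3 domains from four yeast species were expressed in E. coli BL21(DE3), purified on glutathione Sepharose and incubated at 10 μg/ml overnight at 4°C in TBS-based blocking buffer on cellulose membranes carrying synthetic 15-mer peptides, with cysteines replaced by serines. Bound protein was detected with anti-GST antibody, an HRP anti-mouse secondary and luminol, then imaged and quantified with Genespotter. Binding signal is the normalized, background-subtracted spot intensity averaged over replicates, in arbitrary units that differ between domains.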

Binder	SPOT peptide array binding signal intensity
TYNRTAFQIPGDQSI	1

These binders were tested against AgBbc1 in the same assay as above.
Procedure, shortened: as §1

Binder	SPOT peptide array binding signal intensity
TYNRTAFQIPGDQSI	≤ 0

Each binder was assayed against AgBem1-D1 in the same assay as above.
Procedure, shortened: as §1

Binder	SPOT peptide array binding signal intensity
TYNRTAFQIPGDQSI	≤ 0

What follows are binders tested against AgBzz1-D1 in the same assay as above.
Procedure, shortened: as §1

Binder	SPOT peptide array binding signal intensity
TYNRTAFQIPGDQSI	60

These binders were tested against AgBzz1-D2 in the same assay as above.
Procedure, shortened: as §1

Binder	SPOT peptide array binding signal intensity
TYNRTAFQIPGDQSI	≤ 0

Each binder was assayed against AgCyk3 in the same assay as above.
Procedure, shortened: as §1

Binder	SPOT peptide array binding signal intensity
TYNRTAFQIPGDQSI	≤ 0

Each binder was assayed against AgFus1 in the same assay as above.
Procedure, shortened: as §1

Binder	SPOT peptide array binding signal intensity
TYNRTAFQIPGDQSI	0.5

What follows are binders tested against AgHof1 in the same assay as above.
Procedure, shortened: as §1

Binder	SPOT peptide array binding signal intensity
TYNRTAFQIPGDQSI	3.5

Each binder was assayed against AgHse1 in the same assay as above.
Procedure, shortened: as §1

Binder	SPOT peptide array binding signal intensity
TYNRTAFQIPGDQSI	≤ 0

What follows are binders tested against AgLsb1 in the same assay as above.
Procedure, shortened: as §1

Binder	SPOT peptide array binding signal intensity
TYNRTAFQIPGDQSI	540

These binders were tested against AgLsb4 in the same assay as above.
Procedure, shortened: as §1

Binder	SPOT peptide array binding signal intensity
TYNRTAFQIPGDQSI	≤ 0

These binders were tested against AgMyo5 in the same assay as above.
Procedure, shortened: as §1

Binder	SPOT peptide array binding signal intensity
TYNRTAFQIPGDQSI	2.25

The binders below were run against AgNbp2 in the same assay as above.
Procedure, shortened: as §1

Binder	SPOT peptide array binding signal intensity
TYNRTAFQIPGDQSI	≤ 0

The binders below were run against AgRvs167 in the same assay as above.
Procedure, shortened: as §1

Binder	SPOT peptide array binding signal intensity
TYNRTAFQIPGDQSI	1

These binders were tested against AgSho1 in the same assay as above.
Procedure, shortened: as §1

Binder	SPOT peptide array binding signal intensity
TYNRTAFQIPGDQSI	≤ 0

These binders were tested against AgSla1-D1-D2 in the same assay as above.
Procedure, shortened: as §1

Binder	SPOT peptide array binding signal intensity
TYNRTAFQIPGDQSI	≤ 0

The binders below were run against AgSla1-D3 in the same assay as above.
Procedure, shortened: as §1

Binder	SPOT peptide array binding signal intensity
TYNRTAFQIPGDQSI	1

Each binder was assayed against CaAbp1-D1 in the same assay as above.
Procedure, shortened: as §1

Binder	SPOT peptide array binding signal intensity
TYNRTAFQIPGDQSI	≤ 0

These binders were tested against CaAbp1-D2 in the same assay as above.
Procedure, shortened: as §1

Binder	SPOT peptide array binding signal intensity
TYNRTAFQIPGDQSI	≤ 0

These binders were tested against CaBbc1 in the same assay as above.
Procedure, shortened: as §1

Binder	SPOT peptide array binding signal intensity
TYNRTAFQIPGDQSI	1

These binders were tested against CaBem1-D1 in the same assay as above.
Procedure, shortened: as §1

Binder	SPOT peptide array binding signal intensity
TYNRTAFQIPGDQSI	≤ 0

Each binder was assayed against CaBzz1-D1 in the same assay as above.
Procedure, shortened: as §1

Binder	SPOT peptide array binding signal intensity
TYNRTAFQIPGDQSI	60.5

These binders were tested against CaBzz1-D2 in the same assay as above.
Procedure, shortened: as §1

Binder	SPOT peptide array binding signal intensity
TYNRTAFQIPGDQSI	43.5

Each binder was assayed against CaCyk3 in the same assay as above.
Procedure, shortened: as §1

Binder	SPOT peptide array binding signal intensity
TYNRTAFQIPGDQSI	1

These binders were tested against CaFus1 in the same assay as above.
Procedure, shortened: as §1

Binder	SPOT peptide array binding signal intensity
TYNRTAFQIPGDQSI	≤ 0

What follows are binders tested against CaHof1 in the same assay as above.
Procedure, shortened: as §1

Binder	SPOT peptide array binding signal intensity
TYNRTAFQIPGDQSI	0.5

Each binder was assayed against CaHse1 in the same assay as above.
Procedure, shortened: as §1

Binder	SPOT peptide array binding signal intensity
TYNRTAFQIPGDQSI	2.5

Each binder was assayed against CaLsb1 in the same assay as above.
Procedure, shortened: as §1

Binder	SPOT peptide array binding signal intensity
TYNRTAFQIPGDQSI	207

Each binder was assayed against CaLsb4 in the same assay as above.
Procedure, shortened: as §1

Binder	SPOT peptide array binding signal intensity
TYNRTAFQIPGDQSI	≤ 0

Each binder was assayed against CaMyo5 in the same assay as above.
Procedure, shortened: as §1

Binder	SPOT peptide array binding signal intensity
TYNRTAFQIPGDQSI	≤ 0

What follows are binders tested against CaNbp2 in the same assay as above.
Procedure, shortened: as §1

Binder	SPOT peptide array binding signal intensity
TYNRTAFQIPGDQSI	≤ 0

These binders were tested against CaRvs167 in the same assay as above.
Procedure, shortened: as §1

Binder	SPOT peptide array binding signal intensity
TYNRTAFQIPGDQSI	2.33

Each binder was assayed against CaRvs167-3 in the same assay as above.
Procedure, shortened: as §1

Binder	SPOT peptide array binding signal intensity
TYNRTAFQIPGDQSI	0.5

What follows are binders tested against CaSho1 in the same assay as above.
Procedure, shortened: as §1

Binder	SPOT peptide array binding signal intensity
TYNRTAFQIPGDQSI	≤ 0

These binders were tested against CaSla1-D1-D2 in the same assay as above.
Procedure, shortened: as §1

Binder	SPOT peptide array binding signal intensity
TYNRTAFQIPGDQSI	≤ 0

These binders were tested against CaSla1-D3 in the same assay as above.
Procedure, shortened: as §1

Binder	SPOT peptide array binding signal intensity
TYNRTAFQIPGDQSI	1.5

The binders below were run against ScAbp1 in the same assay as above.
Procedure, shortened: as §1

Binder	SPOT peptide array binding signal intensity
TYNRTAFQIPGDQSI	≤ 0

Each binder was assayed against ScBbc1 in the same assay as above.
Procedure, shortened: as §1

Binder	SPOT peptide array binding signal intensity
TYNRTAFQIPGDQSI	2.5

The binders below were run against ScBem1-D1 in the same assay as above.
Procedure, shortened: as §1

Binder	SPOT peptide array binding signal intensity
TYNRTAFQIPGDQSI	11

These binders were tested against ScBzz1-D1 in the same assay as above.
Procedure, shortened: as §1

Binder	SPOT peptide array binding signal intensity
TYNRTAFQIPGDQSI	40

The binders below were run against ScBzz1-D2 in the same assay as above.
Procedure, shortened: as §1

Binder	SPOT peptide array binding signal intensity
TYNRTAFQIPGDQSI	13.5

These binders were tested against ScCyk3 in the same assay as above.
Procedure, shortened: as §1

Binder	SPOT peptide array binding signal intensity
TYNRTAFQIPGDQSI	≤ 0

What follows are binders tested against ScFus1 in the same assay as above.
Procedure, shortened: as §1

Binder	SPOT peptide array binding signal intensity
TYNRTAFQIPGDQSI	≤ 0

These binders were tested against ScHof1 in the same assay as above.
Procedure, shortened: as §1

Binder	SPOT peptide array binding signal intensity
TYNRTAFQIPGDQSI	≤ 0

These binders were tested against ScHse1 in the same assay as above.
Procedure, shortened: as §1

Binder	SPOT peptide array binding signal intensity
TYNRTAFQIPGDQSI	≤ 0

Each binder was assayed against ScLsb1 in the same assay as above.
Procedure, shortened: as §1

Binder	SPOT peptide array binding signal intensity
TYNRTAFQIPGDQSI	142

The binders below were run against ScLsb2 in the same assay as above.
Procedure, shortened: as §1

Binder	SPOT peptide array binding signal intensity
TYNRTAFQIPGDQSI	661

Each binder was assayed against ScLsb3 in the same assay as above.
Procedure, shortened: as §1

Binder	SPOT peptide array binding signal intensity
TYNRTAFQIPGDQSI	≤ 0

What follows are binders tested against ScLsb4 in the same assay as above.
Procedure, shortened: as §1

Binder	SPOT peptide array binding signal intensity
TYNRTAFQIPGDQSI	11.5

These binders were tested against ScMyo3 in the same assay as above.
Procedure, shortened: as §1

Binder	SPOT peptide array binding signal intensity
TYNRTAFQIPGDQSI	3

These binders were tested against ScMyo5 in the same assay as above.
Procedure, shortened: as §1

Binder	SPOT peptide array binding signal intensity
TYNRTAFQIPGDQSI	8.5

The binders below were run against ScNbp2 in the same assay as above.
Procedure, shortened: as §1

Binder	SPOT peptide array binding signal intensity
TYNRTAFQIPGDQSI	≤ 0

These binders were tested against ScPex13 in the same assay as above.
Procedure, shortened: as §1

Binder	SPOT peptide array binding signal intensity
TYNRTAFQIPGDQSI	≤ 0

These binders were tested against ScRvs167 in the same assay as above.
Procedure, shortened: as §1

Binder	SPOT peptide array binding signal intensity
TYNRTAFQIPGDQSI	≤ 0

Each binder was assayed against ScSho1 in the same assay as above.
Procedure, shortened: as §1

Binder	SPOT peptide array binding signal intensity
TYNRTAFQIPGDQSI	≤ 0

Each binder was assayed against ScSla1-D1-D2 in the same assay as above.
Procedure, shortened: as §1

Binder	SPOT peptide array binding signal intensity
TYNRTAFQIPGDQSI	≤ 0

Each binder was assayed against ScSla1-D3 in the same assay as above.
Procedure, shortened: as §1

Binder	SPOT peptide array binding signal intensity
TYNRTAFQIPGDQSI	0.5

What follows are binders tested against SpAbp1-D1 in the same assay as above.
Procedure, shortened: as §1

Binder	SPOT peptide array binding signal intensity
TYNRTAFQIPGDQSI	≤ 0

The binders below were run against SpBbc1 in the same assay as above.
Procedure, shortened: as §1

Binder	SPOT peptide array binding signal intensity
TYNRTAFQIPGDQSI	0.5

These binders were tested against SpBzz1-D1 in the same assay as above.
Procedure, shortened: as §1

Binder	SPOT peptide array binding signal intensity
TYNRTAFQIPGDQSI	70

The binders below were run against SpBzz1-D2 in the same assay as above.
Procedure, shortened: as §1

Binder	SPOT peptide array binding signal intensity
TYNRTAFQIPGDQSI	≤ 0

What follows are binders tested against SpCyk3 in the same assay as above.
Procedure, shortened: as §1

Binder	SPOT peptide array binding signal intensity
TYNRTAFQIPGDQSI	≤ 0

Each binder was assayed against SpHof1 in the same assay as above.
Procedure, shortened: as §1

Binder	SPOT peptide array binding signal intensity
TYNRTAFQIPGDQSI	1.75

The binders below were run against SpHof1-2 in the same assay as above.
Procedure, shortened: as §1

Binder	SPOT peptide array binding signal intensity
TYNRTAFQIPGDQSI	5.25

What follows are binders tested against SpHof1-3 in the same assay as above.
Procedure, shortened: as §1

Binder	SPOT peptide array binding signal intensity
TYNRTAFQIPGDQSI	0.25

These binders were tested against SpHse1 in the same assay as above.
Procedure, shortened: as §1

Binder	SPOT peptide array binding signal intensity
TYNRTAFQIPGDQSI	50.2

The binders below were run against SpLsb1 in the same assay as above.
Procedure, shortened: as §1

Binder	SPOT peptide array binding signal intensity
TYNRTAFQIPGDQSI	17.5

What follows are binders tested against SpLsb4 in the same assay as above.
Procedure, shortened: as §1

Binder	SPOT peptide array binding signal intensity
TYNRTAFQIPGDQSI	≤ 0

The binders below were run against SpMyo1 in the same assay as above.
Procedure, shortened: as §1

Binder	SPOT peptide array binding signal intensity
TYNRTAFQIPGDQSI	2.75

These binders were tested against SpNbp2 in the same assay as above.
Procedure, shortened: as §1

Binder	SPOT peptide array binding signal intensity
TYNRTAFQIPGDQSI	≤ 0

What follows are binders tested against SpPex13 in the same assay as above.
Procedure, shortened: as §1

Binder	SPOT peptide array binding signal intensity
TYNRTAFQIPGDQSI	≤ 0

Each binder was assayed against SpRvs167 in the same assay as above.
Procedure, shortened: as §1

Binder	SPOT peptide array binding signal intensity
TYNRTAFQIPGDQSI	0.333

The binders below were run against SpSla1-D1-D2 in the same assay as above.
Procedure, shortened: as §1

Binder	SPOT peptide array binding signal intensity
TYNRTAFQIPGDQSI	≤ 0

The binders below were run against SpSla1-D3 in the same assay as above.
Procedure, shortened: as §1

Binder	SPOT peptide array binding signal intensity
TYNRTAFQIPGDQSI	≤ 0
